Source: PubChem BioAssay (several laboratories)
Calb FLC = affects C. albicans growth with fluconazole | C. albicans CaCi-2 (fluconazole-resistant clinical isolate) + fluconazole, Alamar Blue growth, 48 h | growth inhibition, % (concentration not given with the values) | actives 0.57% (n = 300,000);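 active = growth inhibition above about 58% in most replicates, limit read from the data, passing the limit was not always enough; inconclusive = exactly half the replicates above a set limit; inactive = most replicates below a set limit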;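 also: all wells also contain fluconazole at 8 µg/ml as a sub-toxic cotreatment; 0% = median of DMSO wells and 100% = median of geldanamycin control wells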
Beta cell apopt = beta cell apoptosis inhibition. actives 0.8% (n = 300,000). INS-1E cytokine-induced death, ATP luminescence, 48 h; percent of positive-control rescue, neutral wells zero. protection from apoptosis, % (concentration not given with the values);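 active = Every replicate reaches about 75%, or at least half do and their mean reaches it too, limit read from the data; inconclusive = At least half of replicates reach the limit but their mean does not; inactive = Under half of replicates reach the limit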;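 also: 0% = cytokine-treated negative control wells and 100% = positive control rescue; higher means more ATP so stronger rescue from cytokine killing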
Mdm2 MdmX PPI = human Mdm2/MdmX binding inhibition; inhibition, % at 8 µM; AID 485346; SaOS-2 split-luciferase Mdm2/MdmX complementation, luminescence; O15151+Q00987; actives 3% (n = 330,000);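 active = inhibition of at least 50% at 8 µM in the primary screen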
MPTP inh = permeability transition pore inhibition. isolated mouse mitochondria, Ca2+ swelling absorbance, 30 min. inhibition, % at 10 µM. actives 1.4% (n = 360,000). AID 602449;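 active = inhibition of 50% or more, scaled per plate between neutral and stimulator controls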;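 also: 0% = DMSO wells given calcium and 100% = 1 mM EGTA wells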
CSC inhib = cancer stem cell inhibition | cancer stem cell-like cells viability, luminescence | inhibition, % at 7.5 µM | actives 1.1% (n = 300,000); in the data active = inhibition above about 75%; inconclusive = no clear call, values can overlap the other calls; tested in HMLE shEcad cells
Rh123 counter = mitochondrial membrane potential, counter-screen. shares compounds with MPTP inh. actives 78% (n = 5,000). isolated mitochondria, Rhodamine 123 fluorescence. inhibition, % at 10 µM; in the data active = inhibition above about 22%;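 also: 0% = DMSO vehicle and 100% = positive control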
An asterisk follows results filed as active; ? = inconclusive; . = not tested or not shown. Most compounds without a hit are left out; they make up all but 4.8% or so of the library.

SMILES	Calb FLC	Beta cell apopt	Mdm2 MdmX PPI	MPTP inh	CSC inhib	Rh123 counter
CCC(C)(C)NC(=S)Nc1ccc(-c2nc3ccc(C)cc3s2)cc1	-20.3	7.9	-295.3	84.8*	26.2	34.4*
CCCCCc1c(-c2ccccc2OC)ncn1CCc1ccccc1OC	.	.	.	81.4*	.	113.0*
NC(=O)c1ccc(N2CCN(S(=O)(=O)c3ccccc3)CC2)c([N+](=O)[O-])c1	42.2	.	-2.4	73.3*	.	20.6*
COc1ccccc1-n1cnc2cc(NS(=O)(=O)c3ccc(Br)cc3)ccc21	-2.6	12.1	27.4	54.9*	30.7	50.2*
Cn1nc(C(C)(C)C)c([N+](=O)[O-])c1C(=O)Nc1ccc(Br)cc1	-51.4	12.1	7.2	80.5*	18.8	93.2*
O=C(Nc1ccc(Cl)c(Cl)c1)Oc1ccc(NC(=O)c2ccco2)cc1	-3.0	53.5	33.5	102.5*	.	77.3*
COC(=O)C1(NC(=O)CNC(=O)OCc2ccccc2)CCCC1	.	.	.	0.0	.	.
CC(NC(C)c1ccccc1Cl)C(=O)Nc1cccc(S(=O)(=O)N2CCCCC2)c1 (stereo not given)	.	-3.7	-8.0	0.1	.	.
Cc1ccc(-n2[nH]c(C)c(/C=N/Nc3ccc([N+](=O)[O-])cc3[N+](=O)[O-])c2=O)cc1C	-7.8	53.6	23.6	114.6*	71.1	60.7*
COc1cc(-c2cc(C(=O)Nc3ccccc3N3CCOCC3)c3ccccc3n2)cc(OC)c1OC	-4.0	13.8	45.8	-1.8	-2.3	.
COc1ccc(-c2nc3ccc(C)cn3c2CC(C)(C)C)cc1OC	.	.	.	-0.7	.	.
CCCSc1nnc(NC(=O)c2sc3nc(-c4cccs4)ccc3c2N)s1	9.3	-1.8	-7.5	75.7*	41.1	32.3*
COc1ccccc1CCn1cnc(Cc2ccccc2)c1C(C)C	.	.	.	9.0	.	.
COc1cccc(CNc2cnc3ccccc3c2)c1O	27.0	.	-49.1	62.2*	7.3	61.6*
Cc1cc(C)c2c(N)c(C(=O)c3ccccc3Cl)sc2n1	-3.8	3.4	6.9	2.2	-1.9	.
Cc1ccc(N2C(=O)c3ccccc3C2C(=O)c2cc(C)ccc2O)cc1 (stereo not given)	8.1	-2.1	-37.0	66.8*	15.5	70.5*
COc1cc(/C=N/NC(=O)c2nnn(-c3nonc3N)c2C(C)C)ccc1OCc1ccc(F)cc1	-1.3	30.9	-1.4	61.6*	-3.3	55.9*
O=C(COc1ccc2c(-c3ccccc3)cc(=O)oc2c1)NC1CCS(=O)(=O)C1 (stereo not given)	.	-2.3	10.4	0.7	-5.4	.
CC1(C(=O)NS(=O)(=O)c2ccccc2)CCN1C(=O)CC1CC1 (stereo not given)	.	.	.	-1.5	.	.
CC(C)N1CCN(Cc2ccc(-c3ccccc3)cc2)CC1CCO (stereo not given)	-14.0	.	16.3	23.2	54.0	.
Cc1ccc(OCCN2CCN(c3ncnc4sc(C)c(C)c34)CC2)cc1	-20.9	113.7*	8.0	97.0*	40.7	90.2*
Cc1ccccc1Nc1nc(N)nc(CSc2nc3ccccc3c(=O)n2CCCO)n1	?	-7.6	18.4	-1.1	-10.3	.
Cc1cccc(-n2ncc3c2CCCC3NC(=O)c2ccncc2)c1C (stereo not given)	.	.	.	86.3*	.	90.1*
CN1OC[C@@H]2CN(S(=O)(=O)c3ccccc3)[C@H](c3ccccc3Br)C[C@@H]21	.	.	.	-2.0	.	.
CC1=NN(c2ccc(Cl)cc2)C(=O)C1C(c1cccc(O)c1)c1c(C)[nH]n(-c2ccc(Cl)cc2)c1=O (stereo not given)	-0.9	9.9	20.5	100.9*	56.5	20.4*
SMILES	Calb FLC	Beta cell apopt	Mdm2 MdmX PPI	MPTP inh	CSC inhib	Rh123 counter
CCN1C(=S)N[C@@H](CCc2ccccc2)C(C(=O)OC)=C1C	0.5	-3.2	-4.0	0.6	6.2	.
COc1ccc(NC(=O)Nc2nnc(CC(=O)NCc3ccccc3)s2)cc1	?	-2.3	27.2	1.4	6.9	.
CCc1nc2c(OCCc3cccc(OC)c3)cccn2c1N(C)C(=O)c1cccs1	.	.	.	0.9	.	.
CCOc1ccc(NC(=O)Nc2nc(SCC)ns2)cc1	-2.1	9.9	48.2	96.8*	17.5	79.4*
N#C/C(=C/c1ccc(Sc2nc3ccccc3[nH]2)o1)c1cccc(F)c1	8.2	-2.8	21.5	85.1*	54.5	86.7*
Clc1ccc(CNCC2CCCO2)c(Cl)c1 (stereo not given)	-4.9	-6.3	18.4	1.7	-0.8	.
CCOC(=O)c1c(N2C(=O)Nc3cc(Cl)c(Cl)cc3N2O)sc2c1CCCCC2	.	-0.9	23.2	91.1*	-5.9	70.2*
